# Data published in publication PMC7862700, “An all-to-all approach to the identification of sequence-specific readers for epigenetic DNA modifications on cytosine”.
# Tests used:
# Assay in all cases: DAPPL (digital affinity profiling via proximity ligation, sequencing); 10 mM Tris-HCl pH 7.5, 50 mM NaCl, 1 mM DTT, 4% glycerol, room temperature, 30 min; GST-TFs on glutathione beads, 16-mer random dsDNA library, 0.1% formaldehyde crosslink after washing; high values mean tight binding
# FLI1 = target: T1, FLI1 (Homo sapiens, UniProt Q01543 1-452); conditions: protein: recombinant; tags: N-terminal GST; dsDNA, one strand shown
# T1 sequence: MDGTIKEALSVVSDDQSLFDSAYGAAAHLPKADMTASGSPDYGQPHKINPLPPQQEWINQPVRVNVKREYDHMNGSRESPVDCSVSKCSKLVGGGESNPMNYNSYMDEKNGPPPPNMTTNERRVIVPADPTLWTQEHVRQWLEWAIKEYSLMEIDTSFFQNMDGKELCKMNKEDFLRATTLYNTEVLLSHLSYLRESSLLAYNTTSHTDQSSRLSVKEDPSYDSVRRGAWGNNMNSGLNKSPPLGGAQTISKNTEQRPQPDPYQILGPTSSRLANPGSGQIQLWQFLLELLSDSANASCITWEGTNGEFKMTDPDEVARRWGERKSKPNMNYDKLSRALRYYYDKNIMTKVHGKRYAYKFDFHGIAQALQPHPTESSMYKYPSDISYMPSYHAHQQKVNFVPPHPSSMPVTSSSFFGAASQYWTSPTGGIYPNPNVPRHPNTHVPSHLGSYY
# Summary of the method: (§1)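 Pools of DNA-barcoded human transcription factors, expressed in yeast as GST fusions on glutathione beads and combined with a tag-only sample, were incubated with 200 nmole of a 16-mer random double-stranded DNA library. Incubation took 30 min at room temperature in Tris/NaCl/DTT/glycerol buffer and was followed by washing, 0.1% formaldehyde crosslinking, proximity ligation (BsaI/T4 ligase, 1 h, 37 °C), PCR amplification and sequencing on an Illumina NextSeq500. Binding signal is the ratio of a hexamer's read frequency for a factor to its frequency for the tag-only sample.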
# ELK1 = target: T2, ELK1 (Homo sapiens, UniProt P19419 1-428); conditions: protein: recombinant; tags: N-terminal GST; dsDNA, one strand shown
# T2 sequence: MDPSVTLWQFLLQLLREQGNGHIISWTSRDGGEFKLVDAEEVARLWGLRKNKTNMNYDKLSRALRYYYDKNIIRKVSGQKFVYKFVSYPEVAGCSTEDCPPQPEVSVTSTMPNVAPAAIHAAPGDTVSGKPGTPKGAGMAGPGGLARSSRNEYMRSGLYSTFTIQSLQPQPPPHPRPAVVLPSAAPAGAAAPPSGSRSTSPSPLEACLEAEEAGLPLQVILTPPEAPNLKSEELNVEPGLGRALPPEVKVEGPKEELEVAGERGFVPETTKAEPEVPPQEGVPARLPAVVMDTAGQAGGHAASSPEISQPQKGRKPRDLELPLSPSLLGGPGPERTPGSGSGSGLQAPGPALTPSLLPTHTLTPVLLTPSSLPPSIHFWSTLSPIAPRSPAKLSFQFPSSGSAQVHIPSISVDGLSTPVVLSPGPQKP
# Summary of the method: as §1
# GABPA = target: T3, GABPA (Homo sapiens, UniProt Q06546 1-454); conditions: protein: recombinant; tags: N-terminal GST; dsDNA, one strand shown
# T3 sequence: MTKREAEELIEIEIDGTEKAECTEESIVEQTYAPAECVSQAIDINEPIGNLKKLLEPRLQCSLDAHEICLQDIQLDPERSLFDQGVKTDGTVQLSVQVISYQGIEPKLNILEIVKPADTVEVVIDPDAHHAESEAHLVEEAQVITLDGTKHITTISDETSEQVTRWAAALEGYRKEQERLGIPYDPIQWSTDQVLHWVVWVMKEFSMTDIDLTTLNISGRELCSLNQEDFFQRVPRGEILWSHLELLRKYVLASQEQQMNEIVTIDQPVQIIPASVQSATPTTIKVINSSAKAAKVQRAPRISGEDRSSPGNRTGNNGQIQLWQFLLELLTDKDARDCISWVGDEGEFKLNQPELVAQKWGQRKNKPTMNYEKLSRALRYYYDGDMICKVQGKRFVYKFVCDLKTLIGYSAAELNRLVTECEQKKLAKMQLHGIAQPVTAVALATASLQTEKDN
# Summary of the method: as §1
# ERG = target: T4, ERG (Homo sapiens, UniProt P11308 1-479); conditions: protein: recombinant; tags: N-terminal GST; dsDNA, one strand shown
# T4 sequence: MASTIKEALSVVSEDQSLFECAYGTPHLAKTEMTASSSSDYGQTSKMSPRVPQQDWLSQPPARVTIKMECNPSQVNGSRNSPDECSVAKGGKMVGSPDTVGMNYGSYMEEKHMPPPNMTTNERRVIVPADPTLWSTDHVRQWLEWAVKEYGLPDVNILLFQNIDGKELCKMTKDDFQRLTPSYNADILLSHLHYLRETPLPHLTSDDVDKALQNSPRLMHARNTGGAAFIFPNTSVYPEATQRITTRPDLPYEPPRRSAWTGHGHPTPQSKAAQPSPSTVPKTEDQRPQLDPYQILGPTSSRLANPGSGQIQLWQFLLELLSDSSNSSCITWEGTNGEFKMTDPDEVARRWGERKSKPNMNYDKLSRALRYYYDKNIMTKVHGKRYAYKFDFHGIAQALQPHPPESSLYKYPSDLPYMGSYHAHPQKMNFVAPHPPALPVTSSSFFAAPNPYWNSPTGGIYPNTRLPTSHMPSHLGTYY
# Summary of the method: as §1
# ELF1 = ELF1 (Homo sapiens, UniProt P32519 1-619); conditions: protein: recombinant; tags: N-terminal GST; dsDNA, one strand shown
# Summary of the method: as §1
# EHF = target: T5, EHF (Homo sapiens, UniProt Q9NZC4 1-300); conditions: protein: recombinant; tags: N-terminal GST; dsDNA, one strand shown
# T5 sequence: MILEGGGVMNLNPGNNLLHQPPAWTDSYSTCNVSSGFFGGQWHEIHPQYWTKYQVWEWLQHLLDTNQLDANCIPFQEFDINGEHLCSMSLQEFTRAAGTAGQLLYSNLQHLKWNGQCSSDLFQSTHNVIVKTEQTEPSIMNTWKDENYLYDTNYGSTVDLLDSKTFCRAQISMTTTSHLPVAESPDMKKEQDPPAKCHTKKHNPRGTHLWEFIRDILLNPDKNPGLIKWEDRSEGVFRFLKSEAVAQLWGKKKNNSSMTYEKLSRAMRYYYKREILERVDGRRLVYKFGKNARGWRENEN
# Summary of the method: as §1
# SPI1 = SPI1 (Homo sapiens, UniProt P17947 1-270); conditions: protein: recombinant; tags: N-terminal GST; dsDNA, one strand shown
# Summary of the method: as §1
# SPIB = SPIB (Homo sapiens, UniProt Q01892 1-262); conditions: protein: recombinant; tags: N-terminal GST; dsDNA, one strand shown
# Summary of the method: as §1
# ELK3 = target: T6, ELK3 (Homo sapiens, UniProt P41970 1-407); conditions: protein: recombinant; tags: N-terminal GST; dsDNA, one strand shown
# T6 sequence: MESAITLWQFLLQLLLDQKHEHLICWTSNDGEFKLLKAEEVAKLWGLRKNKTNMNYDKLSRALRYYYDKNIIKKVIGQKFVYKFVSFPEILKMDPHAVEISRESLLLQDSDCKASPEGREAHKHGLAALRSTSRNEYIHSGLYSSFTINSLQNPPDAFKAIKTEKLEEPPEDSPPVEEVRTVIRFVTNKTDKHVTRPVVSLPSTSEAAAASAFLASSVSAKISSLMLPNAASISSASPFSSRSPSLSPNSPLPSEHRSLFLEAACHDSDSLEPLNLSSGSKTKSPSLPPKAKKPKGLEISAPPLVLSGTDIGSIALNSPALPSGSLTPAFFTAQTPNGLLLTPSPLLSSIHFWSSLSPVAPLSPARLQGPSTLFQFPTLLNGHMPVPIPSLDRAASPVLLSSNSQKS
# Summary of the method: as §1
# FEV = target: T7, FEV (Homo sapiens, UniProt Q99581 1-238); conditions: protein: recombinant; tags: N-terminal GST; dsDNA, one strand shown
# T7 sequence: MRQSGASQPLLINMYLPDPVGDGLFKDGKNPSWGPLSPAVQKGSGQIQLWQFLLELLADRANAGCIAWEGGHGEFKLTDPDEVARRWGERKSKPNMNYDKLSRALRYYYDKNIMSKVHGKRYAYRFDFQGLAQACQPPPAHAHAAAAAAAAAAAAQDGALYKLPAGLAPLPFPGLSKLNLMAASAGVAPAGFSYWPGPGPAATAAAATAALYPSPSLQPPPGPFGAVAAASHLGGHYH
# Summary of the method: as §1
# ETV5 = ETV5 (Homo sapiens, UniProt P41161 1-510); conditions: protein: recombinant; tags: N-terminal GST; dsDNA, one strand shown
# Summary of the method: as §1
# HSF1 = HSF1 (Homo sapiens, UniProt Q00613 1-529); conditions: protein: recombinant; tags: N-terminal GST; chain copies: 3; dsDNA, one strand shown
# Summary of the method: as §1
# SPIC = target: T8, SPIC (Homo sapiens, UniProt Q8N5J4 1-248); conditions: protein: recombinant; tags: N-terminal GST; dsDNA, one strand shown
# T8 sequence: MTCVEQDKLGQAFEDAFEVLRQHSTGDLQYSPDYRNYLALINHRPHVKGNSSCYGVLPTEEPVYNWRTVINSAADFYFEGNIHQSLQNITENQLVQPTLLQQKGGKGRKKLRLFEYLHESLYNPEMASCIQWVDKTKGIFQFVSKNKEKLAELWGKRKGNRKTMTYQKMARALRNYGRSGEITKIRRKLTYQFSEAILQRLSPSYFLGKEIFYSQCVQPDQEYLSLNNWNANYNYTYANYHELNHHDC
# Summary of the method: as §1
# ELF4 = ELF4 (Homo sapiens, UniProt Q99607 1-663); conditions: protein: recombinant; tags: N-terminal GST; dsDNA, one strand shown
# Summary of the method: as §1
# ELK4 = target: T9, ELK4 (Homo sapiens, UniProt P28324-2 1-405); conditions: protein: recombinant; tags: N-terminal GST; dsDNA, one strand shown
# T9 sequence: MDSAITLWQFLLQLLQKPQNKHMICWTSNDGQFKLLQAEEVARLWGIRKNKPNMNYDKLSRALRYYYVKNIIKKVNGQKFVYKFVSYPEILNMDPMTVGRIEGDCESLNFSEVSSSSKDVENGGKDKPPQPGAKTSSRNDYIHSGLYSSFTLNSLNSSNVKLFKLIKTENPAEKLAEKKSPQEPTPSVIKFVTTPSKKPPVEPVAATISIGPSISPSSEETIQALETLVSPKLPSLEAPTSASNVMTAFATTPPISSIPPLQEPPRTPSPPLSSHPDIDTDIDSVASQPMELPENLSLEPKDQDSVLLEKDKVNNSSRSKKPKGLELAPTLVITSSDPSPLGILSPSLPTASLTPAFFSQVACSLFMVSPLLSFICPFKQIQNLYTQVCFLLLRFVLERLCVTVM
# Summary of the method: as §1
# ETV2 = target: T10, ETV2 (Homo sapiens, UniProt O00321 1-342); conditions: protein: recombinant; tags: N-terminal GST; dsDNA, one strand shown
# T10 sequence: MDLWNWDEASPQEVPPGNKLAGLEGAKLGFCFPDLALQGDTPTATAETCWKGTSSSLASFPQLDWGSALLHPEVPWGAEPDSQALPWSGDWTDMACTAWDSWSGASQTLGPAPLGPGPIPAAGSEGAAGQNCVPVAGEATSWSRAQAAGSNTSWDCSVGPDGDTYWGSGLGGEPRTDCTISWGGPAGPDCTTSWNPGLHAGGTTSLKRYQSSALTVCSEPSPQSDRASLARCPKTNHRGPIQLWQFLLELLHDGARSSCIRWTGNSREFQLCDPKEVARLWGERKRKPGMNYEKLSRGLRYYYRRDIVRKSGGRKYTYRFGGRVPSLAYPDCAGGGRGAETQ
# Summary of the method: as §1
# ELF3 = target: T11, ELF3 (Homo sapiens, UniProt P78545 1-371); conditions: protein: recombinant; tags: N-terminal GST; dsDNA, one strand shown
# T11 sequence: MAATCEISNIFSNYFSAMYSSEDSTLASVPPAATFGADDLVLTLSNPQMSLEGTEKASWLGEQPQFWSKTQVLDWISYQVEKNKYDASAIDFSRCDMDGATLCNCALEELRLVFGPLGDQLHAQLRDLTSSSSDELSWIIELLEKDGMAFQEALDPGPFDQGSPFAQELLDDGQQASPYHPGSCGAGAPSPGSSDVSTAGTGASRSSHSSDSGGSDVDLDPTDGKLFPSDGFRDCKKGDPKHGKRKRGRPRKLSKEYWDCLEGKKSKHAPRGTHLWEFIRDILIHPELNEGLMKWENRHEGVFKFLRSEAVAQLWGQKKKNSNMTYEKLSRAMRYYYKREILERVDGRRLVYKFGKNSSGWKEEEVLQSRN
# Summary of the method: as §1
# CRX = CRX (Homo sapiens, UniProt O43186 1-299); conditions: protein: recombinant; tags: N-terminal GST; dsDNA, one strand shown
# Summary of the method: as §1
# ETV1 = ETV1 (Homo sapiens, UniProt P50549 1-477); conditions: protein: recombinant; tags: N-terminal GST; dsDNA, one strand shown
# Summary of the method: as §1
# ETV5, sequence (P41161 whole entry): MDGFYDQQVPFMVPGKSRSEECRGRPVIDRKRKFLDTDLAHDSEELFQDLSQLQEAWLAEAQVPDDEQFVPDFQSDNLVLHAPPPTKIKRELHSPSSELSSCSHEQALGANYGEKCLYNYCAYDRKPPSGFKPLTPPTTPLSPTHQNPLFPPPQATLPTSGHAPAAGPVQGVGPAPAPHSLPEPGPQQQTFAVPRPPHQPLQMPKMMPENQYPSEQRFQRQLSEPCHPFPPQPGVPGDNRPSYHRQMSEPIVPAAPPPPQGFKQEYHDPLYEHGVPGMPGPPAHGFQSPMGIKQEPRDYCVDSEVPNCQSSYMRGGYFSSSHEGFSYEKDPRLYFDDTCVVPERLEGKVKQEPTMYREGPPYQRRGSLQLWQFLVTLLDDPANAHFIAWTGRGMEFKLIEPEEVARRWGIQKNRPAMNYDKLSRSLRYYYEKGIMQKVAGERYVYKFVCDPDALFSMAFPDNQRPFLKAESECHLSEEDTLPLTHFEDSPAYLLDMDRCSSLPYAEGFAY
# ELF4, sequence (Q99607 whole entry): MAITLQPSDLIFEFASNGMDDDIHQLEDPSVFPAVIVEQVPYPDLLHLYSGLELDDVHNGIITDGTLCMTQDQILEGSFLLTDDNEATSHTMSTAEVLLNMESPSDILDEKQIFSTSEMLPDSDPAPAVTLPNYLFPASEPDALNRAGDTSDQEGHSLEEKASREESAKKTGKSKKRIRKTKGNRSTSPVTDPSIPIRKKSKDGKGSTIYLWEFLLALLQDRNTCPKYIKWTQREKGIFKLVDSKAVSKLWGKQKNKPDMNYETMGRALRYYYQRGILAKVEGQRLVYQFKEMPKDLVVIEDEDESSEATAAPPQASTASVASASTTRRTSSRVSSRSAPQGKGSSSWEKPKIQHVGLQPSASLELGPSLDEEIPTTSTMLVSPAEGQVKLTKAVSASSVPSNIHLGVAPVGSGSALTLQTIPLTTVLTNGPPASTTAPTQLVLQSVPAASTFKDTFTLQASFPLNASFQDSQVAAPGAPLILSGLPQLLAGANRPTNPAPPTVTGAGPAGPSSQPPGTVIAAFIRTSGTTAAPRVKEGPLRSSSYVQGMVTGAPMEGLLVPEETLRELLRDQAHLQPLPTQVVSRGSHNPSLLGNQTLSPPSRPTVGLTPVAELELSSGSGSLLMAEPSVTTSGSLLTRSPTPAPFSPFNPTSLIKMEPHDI
# SPIB, sequence (Q01892 whole entry): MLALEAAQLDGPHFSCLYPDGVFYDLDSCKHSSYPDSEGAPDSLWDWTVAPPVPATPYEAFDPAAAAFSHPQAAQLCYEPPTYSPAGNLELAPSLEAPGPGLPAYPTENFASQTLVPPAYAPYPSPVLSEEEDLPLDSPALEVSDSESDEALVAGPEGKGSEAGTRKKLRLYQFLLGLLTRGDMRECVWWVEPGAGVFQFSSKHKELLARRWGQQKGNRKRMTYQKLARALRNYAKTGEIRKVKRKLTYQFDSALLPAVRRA
# CRX, sequence (O43186 whole entry): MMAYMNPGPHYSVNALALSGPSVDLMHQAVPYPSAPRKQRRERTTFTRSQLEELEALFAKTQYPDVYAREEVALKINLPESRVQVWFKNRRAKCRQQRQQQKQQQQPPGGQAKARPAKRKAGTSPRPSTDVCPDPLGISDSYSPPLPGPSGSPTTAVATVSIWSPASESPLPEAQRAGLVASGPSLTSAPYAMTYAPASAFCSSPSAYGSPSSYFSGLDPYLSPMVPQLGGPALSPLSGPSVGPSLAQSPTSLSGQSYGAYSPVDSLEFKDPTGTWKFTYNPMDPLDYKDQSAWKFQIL
# ELF1, sequence (P32519 whole entry): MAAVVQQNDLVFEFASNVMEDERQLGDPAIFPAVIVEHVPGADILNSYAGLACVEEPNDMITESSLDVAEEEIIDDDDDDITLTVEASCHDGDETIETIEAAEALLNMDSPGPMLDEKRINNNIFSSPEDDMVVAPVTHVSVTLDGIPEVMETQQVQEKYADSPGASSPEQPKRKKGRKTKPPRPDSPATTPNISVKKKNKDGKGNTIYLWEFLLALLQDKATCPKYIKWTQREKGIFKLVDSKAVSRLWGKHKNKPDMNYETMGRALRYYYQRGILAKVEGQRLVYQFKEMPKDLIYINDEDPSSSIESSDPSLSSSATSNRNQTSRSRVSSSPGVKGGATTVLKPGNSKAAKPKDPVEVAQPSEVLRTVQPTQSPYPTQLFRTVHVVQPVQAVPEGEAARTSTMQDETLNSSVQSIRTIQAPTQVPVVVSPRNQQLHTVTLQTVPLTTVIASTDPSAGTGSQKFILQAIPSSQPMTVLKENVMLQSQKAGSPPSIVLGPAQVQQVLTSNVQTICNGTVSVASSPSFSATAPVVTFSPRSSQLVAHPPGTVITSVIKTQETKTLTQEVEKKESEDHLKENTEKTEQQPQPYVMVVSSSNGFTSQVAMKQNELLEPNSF
# HSF1, sequence (Q00613 whole entry): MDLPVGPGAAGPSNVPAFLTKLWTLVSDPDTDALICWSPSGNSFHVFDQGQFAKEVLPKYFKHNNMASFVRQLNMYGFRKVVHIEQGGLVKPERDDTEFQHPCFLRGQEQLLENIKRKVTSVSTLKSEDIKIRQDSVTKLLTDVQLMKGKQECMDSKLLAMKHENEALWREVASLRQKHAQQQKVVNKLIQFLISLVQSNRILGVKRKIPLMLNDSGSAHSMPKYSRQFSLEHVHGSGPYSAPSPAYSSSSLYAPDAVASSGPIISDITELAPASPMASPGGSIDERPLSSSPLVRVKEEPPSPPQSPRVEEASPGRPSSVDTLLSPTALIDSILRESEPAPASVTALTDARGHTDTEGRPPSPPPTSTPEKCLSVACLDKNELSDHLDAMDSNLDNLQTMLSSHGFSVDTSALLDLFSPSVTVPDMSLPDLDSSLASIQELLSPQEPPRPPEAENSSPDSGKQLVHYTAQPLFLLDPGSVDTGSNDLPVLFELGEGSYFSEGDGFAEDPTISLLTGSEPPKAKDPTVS
# ETV1, sequence (P50549 whole entry): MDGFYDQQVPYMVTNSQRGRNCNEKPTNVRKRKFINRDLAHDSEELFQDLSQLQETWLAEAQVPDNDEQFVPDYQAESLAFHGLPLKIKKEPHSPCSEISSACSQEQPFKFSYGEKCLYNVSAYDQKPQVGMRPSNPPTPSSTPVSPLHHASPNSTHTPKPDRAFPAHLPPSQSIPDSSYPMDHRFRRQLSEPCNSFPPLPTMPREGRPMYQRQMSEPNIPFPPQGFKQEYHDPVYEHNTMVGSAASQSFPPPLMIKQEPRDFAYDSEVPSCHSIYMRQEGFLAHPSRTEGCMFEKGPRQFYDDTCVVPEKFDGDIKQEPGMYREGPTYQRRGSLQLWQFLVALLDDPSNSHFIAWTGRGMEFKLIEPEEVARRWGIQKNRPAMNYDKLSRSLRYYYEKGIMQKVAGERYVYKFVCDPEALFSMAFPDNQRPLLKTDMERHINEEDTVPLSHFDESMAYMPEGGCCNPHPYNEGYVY
sequence,measurement,setting,value
AATTCG,binding signal,FLI1,"1.29 fold enrichment (6-mer frequency, TF over GST control)"
same,binding signal,ELK1,"1.26 fold enrichment (6-mer frequency, TF over GST control)"
same,binding signal,GABPA,"1.24 fold enrichment (6-mer frequency, TF over GST control)"
same,binding signal,ERG,"1.3 fold enrichment (6-mer frequency, TF over GST control)"
same,binding signal,ELF1,"1.29 fold enrichment (6-mer frequency, TF over GST control)"
same,binding signal,EHF,"1.23 fold enrichment (6-mer frequency, TF over GST control)"
same,binding signal,SPI1,"1.13 fold enrichment (6-mer frequency, TF over GST control)"
same,binding signal,SPIB,"1.38 fold enrichment (6-mer frequency, TF over GST control)"
same,binding signal,ELK3,"1.29 fold enrichment (6-mer frequency, TF over GST control)"
same,binding signal,FEV,"1.26 fold enrichment (6-mer frequency, TF over GST control)"
same,binding signal,ETV5,"1.31 fold enrichment (6-mer frequency, TF over GST control)"
same,binding signal,HSF1,"1.76 fold enrichment (6-mer frequency, TF over GST control)"
same,binding signal,SPIC,"1.43 fold enrichment (6-mer frequency, TF over GST control)"
same,binding signal,ELF4,"1.26 fold enrichment (6-mer frequency, TF over GST control)"
same,binding signal,ELK4,"1.23 fold enrichment (6-mer frequency, TF over GST control)"
same,binding signal,ETV2,"1.19 fold enrichment (6-mer frequency, TF over GST control)"
same,binding signal,ELF3,"1.3 fold enrichment (6-mer frequency, TF over GST control)"
same,binding signal,CRX,"1.57 fold enrichment (6-mer frequency, TF over GST control)"
same,binding signal,ETV1,"1.18 fold enrichment (6-mer frequency, TF over GST control)"
